# Assay outcomes from PubChem BioAssay.
# Shown are actives, neighbours in structure and some others; about 6% of the full set was active somewhere.
# D1 antagonist: antagonists of human D1 dopamine receptor | P21728 | HEK293 TREx D1 cells, calcium flux, dopamine EC80; hits give low values | activity change, negative = inhibition, % at 10 µM | 360,000 compounds, 3.2% hits | AID 504652; in the data active = activity change below about -30%; note: % is set by controls: 0 for no effect and ±100 for the full control effect
#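 Calcium flux readout: force-coupled, inducible Hek293 Trex D1 line, cells induced overnight at 30 C with tetracycline, dye-loaded 30–90 min at RT. Antagonism scored against EC80 dopamine challenge given 180 s after compound.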
# D3 antag: D3 dopamine receptor (human) antagonism. P35462. D3R cells, DiscoveRx beta-arrestin luminescence, antagonist mode; hits give low values. max response, negative = inhibition, %. 360,000 compounds, 2.5% hits; in the data active = max response below about -50%; note: % is set by controls: 0 for no effect and ±100 for the full control effect
# Target sequence (P35462 whole entry, looked up): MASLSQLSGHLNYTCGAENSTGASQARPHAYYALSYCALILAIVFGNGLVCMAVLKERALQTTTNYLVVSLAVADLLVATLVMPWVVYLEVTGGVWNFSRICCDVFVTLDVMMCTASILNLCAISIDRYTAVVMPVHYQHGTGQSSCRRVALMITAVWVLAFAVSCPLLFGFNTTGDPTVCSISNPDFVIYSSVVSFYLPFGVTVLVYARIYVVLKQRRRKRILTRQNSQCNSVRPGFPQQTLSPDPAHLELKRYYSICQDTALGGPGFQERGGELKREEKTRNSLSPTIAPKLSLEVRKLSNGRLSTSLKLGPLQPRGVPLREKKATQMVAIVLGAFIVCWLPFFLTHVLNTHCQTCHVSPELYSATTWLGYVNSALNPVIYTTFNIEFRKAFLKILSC
#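 Cells plated overnight at 1500 cells/well, then exposed to library compounds with dopamine controls for 90 minutes at 37 degrees C. DiscoveRx reagent added for 30–60 minutes at room temperature; luminescence read, quantitative HTS format.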
# D1 ag: activates the human D1 dopamine receptor | P21728 | HEK293 T-REx D1 cells, calcium flux, agonist mode | activation, % at 2 µM | 360,000 compounds, 1% hits; in the data active = activation above about 30%; note: 0% is about no effect
#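 Tetracycline-induced HEK293 TREx D1 cells, force-coupled to calcium signalling, were dye-loaded with a no-wash calcium kit. Compound was pin-added after a 10 s baseline. Fluorescence was read kinetically at 1 cycle/s for 180 s, with calcium rises flagged as agonism.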
# D1 potentiator: human D1 dopamine receptor positive modulation; P21728; HEK293 TREx D1 cells, calcium flux, dopamine EC20 potentiation; potentiation, % at 10 µM; 360,000 compounds, 0.036% hits; in the data active = potentiation above about 30%; note: 0% is about no effect
# DRD3 agonist: agonists of human D3 dopamine receptor | D3R DiscoveRx beta-arrestin cells, luminescence, 90 min | max activation, % | 410,000 compounds, 0.58% hits; in the data active = max activation above about 30%; note: 0% is about no effect
#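 Agonist-mode cell screen: cells plated at 1500/well and incubated overnight at 37 °C, then exposed to library compounds for 90 min at 37 °C. Detection reagent was added for 30–60 min at room temperature, and luminescence was read.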
# Numbers without * were called inactive; ? = inconclusive; nt = not tested or not shown.
SMILES,D1 antagonist,D3 antag,D1 ag,D1 potentiator,DRD3 agonist
O=C1N/C(=C/c2cccs2)C(=O)N1Cc1ccccc1F,-5,-25,3,-3,-6
CCCC1(C2CCCC2)NC(=O)NC1=O (stereo not drawn),nt,2,nt,nt,-1
NS(=O)(=O)c1ccc(N/N=C/C=C/c2ccccc2[N+](=O)[O-])cc1,3,2,3,-6,5
CCOC(=O)c1ccc(NC(=O)c2oc3c(c2C)-c2nn(Cc4ccccc4Cl)cc2CC3)cc1,0,nt,3,1,-9
O=C(CCc1ccccc1)N/N=C\c1cc2c(cc1Br)OCO2,-31*,16,5,-8,4
O=C1/C(=C/c2ccccc2)CCc2ccc(Cl)nc21,nt,-73*,nt,nt,-26
Cc1cccc2sc(NNC(=O)c3cc(-c4cccs4)nc4ccccc34)nc12,-18,126,-1,1,46*
O=[N+]([O-])c1ccc(Oc2ccc(S(=O)(=O)N3CCOCC3)cc2)cc1,-42*,-14,17,nt,0
CCOc1ccc(C(=O)OCc2cc(=O)n3nc(C4CCCCC4)sc3n2)cc1,-5,nt,7,-3,0
COc1ccc(CNC(=O)Cn2c(SCC(=O)Nc3ccc(C)c(C)c3)nc3ccccc32)cc1,5,nt,23,-1,-28
COCC(=O)O[C@]1(CCN(C)CCCc2nc3ccccc3[nH]2)CCc2cc(F)ccc2[C@@H]1C(C)C,-23,?,67*,-10,-75
CCc1ccc(NC(=O)[C@@H](NC(=O)[C@@H]2Cc3ccccc3CN2)C(C)CC)cc1 (stereo partly drawn),11,?,7,2,-14
Cc1c(/C=N/Nc2ccc(F)cc2)c(O)n(C)c(=O)c1C#N,-14,-5,3,-3,-3
O=C(c1ccccc1)c1ccc(O)cc1O,-8,5,60*,-2,2
CCOCCC(=O)Nc1ccc2c(c1)c(=O)n(C)n2CC=C(C)C,nt,0,nt,nt,-14
O=C(CN1C(=O)COc2ccc(S(=O)(=O)Nc3ccccc3)cc21)Nc1cccc(Cl)c1,-3,nt,4,-1,-12
CC1CCn2c(nc3cc(C(=O)NCCc4ccccc4)ccc32)C1 (stereo not drawn),-3,nt,0,-1,4
CN(C)c1ccc(C2CC(c3c(O)n(C4CCCCC4)c(=O)[nH]c3=O)=Nc3ccccc3S2)cc1 (stereo not drawn),-4,nt,0,1,2
CC(C)CC1(C(=O)NCc2cc(F)cc(C(F)(F)F)c2)C=CCN1C(=O)c1ccccc1 (stereo not drawn),-30*,-28,-1,0,3
Cc1cc(C)nc(NC2=NCC(=O)N2c2ccc3c(c2)OCCO3)n1,-84*,-13,-1,-2,-1
O=C1c2ccccc2C(=O)N1CC(O)COc1ccc(Cl)cc1 (stereo not drawn),-31*,5,0,-10,-20
CCCN1C(=O)/C(=C/C=C2\N(CC)c3ccccc3C2(C)C)SC1=S,0,0,63*,-2,-14
C/C(CCC(C)C)=N\Nc1ccc(S(N)(=O)=O)cc1[N+](=O)[O-],-24,-58*,1,-2,-8
CCN(CC)CCNC(=O)C1c2cc(OC)c(OC)cc2C(=O)N(C)C1c1cccs1 (stereo not drawn),6,-98*,1,-1,-17
c1ccc(-c2cnn3c(-c4ccccc4)c(-c4ccccc4)nc3n2)cc1,-48*,6,475*,-13,4
SMILES,D1 antagonist,D3 antag,D1 ag,D1 potentiator,DRD3 agonist
C/C=C/c1ccc(OCCCCN(C)Cc2ccccc2)c(OC)c1,-5,-12,3,-9,-19
O=C(O)CN1C(=O)/C(=C/c2ccc(-c3cccc(Cl)c3)o2)SC1=S,13,nt,5,10,nt
CCc1ccccc1N(c1nc(-c2ccc(OC)c(OC)c2)no1)c1nc(-c2ccc(OC)c(OC)c2)no1,1,nt,3,-2,4
CCOC(=O)c1c(NC(=O)CN2CCN(C(=O)c3ccco3)CC2)sc(C)c1C,-32*,16,126*,-5,20
N#CCC(CNc1ncc(C(F)(F)F)cc1Cl)OC(=O)c1ccc(Cl)cc1Cl (stereo not drawn),9,21,31*,-3,23
CC(=O)N(CC(O)CO)c1c(I)c(C(=O)NCCO)c(I)c(C(=O)NCC(O)CO)c1I (stereo not drawn),nt,nt,nt,nt,4
O=C(OCCN1C(=O)c2cccc3c(N4CCOCC4)ccc(c23)C1=O)c1ccc(Cl)cc1Cl,-37*,9,165*,-10,3
Cc1ccc(NC(=O)Cc2noc3ccccc23)nc1,-32*,-5,2,0,0
